Screens: PubChem, National Center for Advancing Translational Sciences (NCATS)
KB-3-1 tox: KB-3-1 parental cell cytotoxicity; hit rate 1.4% among 400,000; Potency, µM (titrated, usually from 46.1 µM), most hits filed as cytotoxic; KB-3-1 viability, CellTiter-Glo ATP luminescence, 72 h; AID 1347075; further: nearly all actives have a fitted effect of over 60% in size
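Luminescent ATP read-out (CellTiter-Glo) measures survival of drug-naive KB-3-1 cells after 72 h compound exposure at 37 °C. Titration series was screened from lowest to highest concentration, with DMSO vehicle plates as background controls.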
HT1080-NT tox: kills 2HG-producing HT-1080-NT fibrosarcoma cells; HT-1080-NT fibrosarcoma viability, CellTiter-Glo ATP luminescence, 48 h; Potency, µM (top dose mostly 46.1 µM), usual class: cytotoxic; hit rate 1.6% among 360,000; AID 686970;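 further: NT is the 2HG producing partner of a matched IDH1 knockdown line; nearly all actives have a fitted effect of over 55% in size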
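Viability of the 2HG-overproducing fibrosarcoma line after 48 hours of compound exposure at 37 degrees C was determined by luminescence with CellTiter-Glo, and concentration-effect curves were then fitted and categorized.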
KB-V1 MDR tox: KB-V1 MDR subline cytotoxicity; hit rate 3.4% among 400,000; AID 1347076; Potency, µM (top dose mostly 46.1 µM), most hits filed as cytotoxic; KB-V1 MDR cells viability, CellTiter-Glo, 72 h; further: nearly all actives have a fitted effect of over 60% in size
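Potencies derive from concentration-effect curves fitted to normalized luminescence (CellTiter-Glo) of KB-V1 cells treated for 72 h at 37 degrees C in phenol-red-free DMEM containing 10% FBS.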
DT40 TDP1 CPT: growth inhibition of DT40 Tdp1-/-;hTDP1 cells with camptothecin (screen for TDP1 inhibitors) | Potency, µM (doses to about 46.2 µM), most hits filed as inhibitors | hit rate 12% among 420,000 | chicken DT40 Tdp1-/-;hTDP1 cells + 20 nM CPT, ATP luminescence, 48 h; further: nearly all actives have a fitted effect of over 55% in size
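Chicken DT40 Tdp1-/- cells complemented with human TDP1, 400 cells/well, exposed to compounds plus 20 nM camptothecin for at least 48 h at 37 C; viability read as ATP content by CellTiter-Glo luminescence.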
DT40 TDP1 no CPT: qHTS for Inhibitors of human tyrosyl-DNA phosphodiesterase 1 (TDP1): qHTS in cells in absence of CPT; Potency, µM (series often up to 46.2 µM), most hits filed as inhibitors; hit rate 15% among 420,000; DT40 Tdp1-/- hTDP1 cells, no CPT, ATP luminescence, 48 h; further: nearly all actives have a fitted effect of over 55% in size
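Cells were dispensed at 400 per well, compounds added by pin tool, plates incubated ≥48 hr at 37 °C, then CellTiter-Glo added for 30 min at room temperature before luminescence reading. Line: DT40 Tdp1-/- complemented with hTDP1; camptothecin omitted.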
HT1080 IDH1KD tx: kills HT-1080 cells with IDH1 knockdown; Potency, µM (doses to about 46.1 µM), most hits filed as cytotoxic; HT-1080 IDH1 knockdown viability, ATP luminescence, 48 h; hit rate 2% among 360,000
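Knockdown cells (IDH1KD HT-1080) received compounds 2 h after plating at 750 cells/well and were kept 48 h at 37 °C in 5% FBS RPMI. A CellTiter-Glo luminescence read gave % activity for curve fitting.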
Numbers stand for hits; 0 = inactive; ? = inconclusive; - = no result given. This is a sample that favours compounds with a hit; in the whole collection about 19% have one here. The call rests on the fitted dose curve; in most records, active means well fitted curve in the direction sought with a large enough effect; inconclusive means small, poorly fitted or top-dose-only effect, or another doubt; inactive means no such curve, though single readings can be large; an effect the other way counts as inactive or inconclusive.

SMILES	KB-3-1 tox	HT1080-NT tox	KB-V1 MDR tox	DT40 TDP1 CPT	DT40 TDP1 no CPT	HT1080 IDH1KD tx
COc1ccc(S(=O)(=O)N2CCCCC2)cc1	0	0	0	0	0	0
COc1ccc(NC(=O)N2CCN(c3cccc(C(F)(F)F)c3)CC2)cc1	0	0	?	2.1µM	7.3µM	0
Cn1c(=O)[nH]c(=O)c2c1nc(Sc1nc3ccccc3s1)n2Cc1ccccc1	0	?	?	8.2µM	6.5µM	?
Cc1ccc(Cl)cc1N1CCN(C(=O)c2ccc3c(c2)CCN3S(=O)(=O)c2ccccc2)CC1	0	-	0	9.2µM	10µM	-
O=C(CCc1nc2ccccc2c(=O)[nH]1)NNC(=O)COc1cccc(F)c1	0	0	0	?	0	0
Cc1cc(NC(=O)CCNS(=O)(=O)c2ccc3c(c2)CCCC(=O)N3)ccc1Br	0	-	0	-	-	-
CN(C)c1ccc(Nc2nc3ccccc3n3nnnc23)cc1	-	-	-	?	23µM	-
COc1cc(OC)c(Nc2nc3ccccc3c3nncn23)cc1Cl	0	-	0	?	0	-
N#C/C(=C(/O)c1ccc([N+](=O)[O-])s1)c1nc2ccccc2[nH]1	?	?	0	0	1µM	?
COC(=O)c1c(-c2ccc(N(C)C)cc2)sc2ccc(OC)cc12	0	?	0	?	13µM	0
CN1CCC(N(C)S(=O)(=O)c2ccc(NC(=O)COc3ccc(Br)cc3Cl)cc2)CC1	?	16µM	?	26µM	16µM	18µM
O=C(NC1CCCC1)C1C(c2ccc(C(F)(F)F)cc2)=Nc2ccccc2N1C(=O)c1cccc2ccccc12 (stereo unspecified)	0	0	?	?	?	0
Cc1ccc(C)c2[nH]c(=O)c(CN(CCN3CCOCC3)Cc3nnnn3CC3CCCO3)cc12 (stereo unspecified)	0	0	0	0	0	0
Nc1nonc1-c1nc2ccccc2n1Cc1c(Cl)cccc1Cl	0	-	?	0	0	-
C=CCOc1ccc(C2CC(C)=NN2c2ccccc2)cc1 (stereo unspecified)	0	0	?	0	?	0
CC(C)(C)c1ccc(S(=O)(=O)NCc2ccc(C(=O)NCc3ccccn3)cc2)cc1	?	0	0	20.6µM	18.4µM	0
CCOC(=O)Cc1csc(NC(=O)c2ccc(Cl)nc2)n1	0	0	?	?	23µM	?
Cc1cc(NC(=O)C(C)SCC(=O)OCC(=O)Nc2c(C)cccc2C(C)C)no1 (stereo unspecified)	0	0	0	0	0	0
Cc1cc(C)n(-c2nc3ccccc3c(=O)n2OCC(=O)Nc2c(C)cccc2C)n1	0	0	0	?	18.4µM	0
O=C(CCCc1nc(-c2ccc(Cl)cc2)no1)NCc1ccco1	0	-	0	7.31µM	11.6µM	-
CC(=O)Nc1ccc(S(=O)(=O)c2ccnc3cc(Cl)ccc23)cc1	?	?	?	11.6µM	9.2µM	?
CC(C)CC(=O)NC(=S)Nc1nc(-c2cccc3ccccc23)cs1	?	0	?	0	20.6µM	?
CC1CC(C)CN(S(=O)(=O)c2ccc3c(c2)oc(=O)n3CC(=O)NCCCOC(C)C)C1 (stereo unspecified)	0	0	0	0	?	0
CC(NC(=O)c1ccc(Nc2nc3ccccc3n3nnnc23)cc1)c1ccccc1 (stereo unspecified)	0	-	0	13µM	7.3µM	-
COc1ccc(F)cc1S(=O)(=O)Nc1cc2c3c(c1)CC(=O)N3CCC2	0	0	0	?	?	0
SMILES	KB-3-1 tox	HT1080-NT tox	KB-V1 MDR tox	DT40 TDP1 CPT	DT40 TDP1 no CPT	HT1080 IDH1KD tx
COc1ccc(C2/C=C\CN(C(=O)NC34CC5CC(CC(C5)C3)C4)CC(=O)N2Cc2ccc(F)cc2)cc1 (stereo unspecified)	0	0	0	23µM	?	0
Cc1ccc(-n2cc(CNCC3CC(=O)N(C4CC4)C3)c(-c3cccc(C)c3)n2)cc1 (stereo unspecified)	?	0	?	12µM	15µM	0
COc1ccc(-n2ncc(C(=O)Nc3ccc(C)cc3Cl)c2C2CCN(C(=O)OC(C)(C)C)CC2)cc1	0	-	0	16µM	16µM	-
Cc1c(Cl)cccc1NC(=O)CSc1nc(=O)[nH]c2c1CCCC2	-	-	-	21µM	21µM	-
Cc1ccc(C(CC(=O)Nc2cc(C)cc(C)c2)N2Cc3ccccc3C2=O)cc1 (stereo unspecified)	0	-	?	15µM	23µM	-
Cc1ccc(C2CC2c2n[nH]c(=S)n2-c2cccc(C)c2)cc1 (stereo unspecified)	0	0	?	?	16µM	?
CCCc1nnc(NC(=O)c2c(O)c3cccc4c3n(c2=O)CCC4)s1	?	-	?	3.5µM	0.79µM	-
